We go through 40 compounds from PubChem BioAssay (NCATS).

Where “and” joins values, the source holds several entries; their conditions need not be identical. Equal values may be shown once. Records with an inconclusive call do not appear. Calls of active or inactive are those of the source. The call rests on the fitted dose curve; in most records, active means well fitted activation curve with a large enough effect; inconclusive means small, poorly fitted or top-dose-only effect; inactive means no such curve, though single readings can be large or run the other way.
Potency means the concentration at half of the fitted maximal effect.

For this test, the target named is Cellular tumor antigen p53 (Homo sapiens) (UniProt P04637). Nature of the test: Primary qHTS for small molecule compounds that upregulate eGFP-tagged delta133p53alpha (in N-terminal) cells. (AID 2060322). Further: nearly all actives have a fitted effect of over 75% in size.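 On activation: series mostly up to about 56 µM; 0% = DMSO vehicle and 100% = reference activator.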 Particulars: NCI-H358 eGFP-delta133p53alpha fluorescence, 24 h; activation: hits give high values. A digest of the protocol: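 NCI-H358 cells pre-induced 24 h with 10 ng/ml doxycycline to express N-terminal eGFP-delta133p53alpha, then dosed 24 h at 37C without doxycycline; fixed, Hoechst-stained, GFP intensity by laser scanning cytometry, normalized to DMSO (0%) and 57.5 uM 5-azacytidine (100%).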
Cellular tumor antigen p53 (Homo sapiens), sequence (P04637 whole entry, looked up): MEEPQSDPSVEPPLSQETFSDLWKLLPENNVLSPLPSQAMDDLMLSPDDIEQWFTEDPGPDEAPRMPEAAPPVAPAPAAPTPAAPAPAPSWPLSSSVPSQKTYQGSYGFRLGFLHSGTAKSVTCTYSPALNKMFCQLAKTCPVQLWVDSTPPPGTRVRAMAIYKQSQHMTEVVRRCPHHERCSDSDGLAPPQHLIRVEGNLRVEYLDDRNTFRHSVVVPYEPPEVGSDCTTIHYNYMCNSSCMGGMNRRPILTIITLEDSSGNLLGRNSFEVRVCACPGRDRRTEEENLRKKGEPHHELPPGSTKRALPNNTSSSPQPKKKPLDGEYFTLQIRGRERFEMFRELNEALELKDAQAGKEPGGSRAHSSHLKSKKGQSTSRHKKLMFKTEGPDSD
Background: In qHTS, concentration-response curves come from the screen itself.
On to `CNC(C)C(=O)NC(C(=O)N1CCCC1C(=O)Nc1cccc2ncccc12)C(C)C` (stereo not given), for which the activation was -21% (inactive).

In the case of `CC1CC2OC3(OC2C(C)(C)O)C1C1(C)CCC24CC25CCC(O[C@@H]2OC[C@@H](O)[C@H](O)[C@H]2O)C(C)(C)C5CC=C4C1(C)C3O` (stereo not given in full), the activation was -18.8% (inactive).

Regarding `COc1cc(/C=C/C(=O)OC[C@H]2O[C@@](CO)(O[C@H]3O[C@H](CO)[C@@H](O)[C@H](O)[C@H]3O)[C@@H](OC(=O)/C=C/c3ccc(O)c(OC)c3)[C@@H]2O)ccc1O`, the activation is -3.82% (inactive).

Consider `CN1C(=O)N(c2cc(Cl)cc(Cl)c2)C(=O)[C@@]1(C)Cc1ccc(Br)cc1`, for which the activation was 5% (inactive).

Consider `COCC(=O)N1CCc2cc(-c3csc(NC(=O)c4cc(OC)cc(OC)c4)n3)ccc21`, for which the activation is 13.7% (inactive).

Take `CC1(C)CC[C@]2(C(=O)O[C@@H]3O[C@H](CO)[C@@H](O)[C@H](O)[C@H]3O)CC[C@]3(C)C(=CCC4[C@@]5(C)CC[C@H](O[C@@H]6O[C@H](C(=O)O)[C@@H](O)[C@H](O)[C@H]6O)[C@@](C)(CO)C5CC[C@]43C)C2C1` (stereo not given in full): the activation is -1.53% (inactive).

For the compound `COc1ccc(CN2CCN(C(c3ccc(F)cc3)c3ccc(F)cc3)CC2)c(OC)c1OC`, the activation is -1.69% (inactive) and -6.68% (inactive).

As to `CC(=O)OC1C=C(C(=O)O)C2(CO)CCC(C)C(C)(CCc3ccoc3)C2C1` (stereo not given), the activation is -25.2% (inactive).

`C=C1CC2[C@]3(C)C(=C(O)C(=O)[C@@]2(C)[C@]2(C(=O)OC)C(=O)C(C)OC(=O)[C@@]12C)C(C)(C)C(=O)CC3O` (stereo not given in full): the activation was 18.3% (inactive).

On to `OC[C@@]1(O)CO[C@H](OC[C@H]2O[C@@H](OC(CCCCc3ccc(O)cc3)CCc3ccc(O)cc3)[C@H](O[C@H]3OC[C@](O)(CO)[C@H]3O)[C@@H](O)[C@@H]2O)[C@@H]1O` (stereo not given in full), for which the activation is -2.29% (inactive).

For the compound `Cc1occc(=O)c1O[C@@H]1O[C@H](COC(=O)CC(C)(O)CC(=O)O)[C@@H](O)[C@H](O)[C@H]1O` (stereo not given in full), the activation was -11.6% (inactive).

Turning to `COC(=O)c1ccnc(-c2cc(C(=O)NCCc3ccccc3)ccn2)c1`, the activation is 3.67% (inactive).

Consider `C=C1CCC[C@]2(C)CC[C@@H](C(=C)C(=O)O)[C@H](O)[C@@H]12`, for which the activation was -7.63% (inactive).

As for `O=C(/C=C/c1ccc(O)cc1)OC[C@]12O[C@H]1[C@@H](O)[C@@H]1C=CO[C@@H](O[C@@H]3O[C@H](CO)[C@@H](O)[C@H](O)[C@H]3O)[C@@H]12`, the activation is 18.3% (inactive).

For `CN1c2c(nc(N)[nH]c2=O)NC[C@@H]1CNc1ccc(C(=O)N[C@@H](CCC(=O)O)C(=O)O)cc1`, the activation is -8.33% (inactive).

Consider `CC(C)C1=CCC(C)(O)C(OC2OC(CO)C(O)C(O)C2O)C1` (stereo not given), for which the activation was -17.6% (inactive).

In the case of `C/C=C(/C)C(=O)OC1C(OC(C)=O)C23C(O)OC4(CCC5C6(C)CCC(OC7OC(C(=O)O)C(O)C(OC8OC(CO)C(O)C(O)C8OC8OC(C)C(O)C(O)C8OC8OCC(O)C(O)C8O)C7OC7OC(CO)C(O)C(O)C7O)C(C)(C)C6CCC5(C)C4(C)CC2OC(C)=O)C3CC1(C)C` (stereo not given), the activation is -7.63% (inactive).

As for `CC(=O)C1=CCC2C3CC=C4CC(O)CC(O)C4(C)C3C(O)CC12C` (stereo not given), the activation was 6.11% (inactive).

As for `C[C@@H]1O[C@@H](O[C@@H]2[C@@H](O)[C@H](O[C@H]3[C@H](O[C@H]4CC[C@@]5(C)C(CC[C@]6(C)C5CC=C5[C@@H]7CC(C)(C)CC[C@]7(C(=O)O[C@@H]7O[C@H](CO)[C@@H](O)[C@H](O)[C@H]7O[C@@H]7O[C@@H](C)[C@H](O[C@@H]8O[C@@H](C)[C@H](O)[C@@H](O)[C@H]8O)[C@@H](O)[C@H]7O)CC[C@]56C)[C@@]4(C)CO)O[C@H](C(=O)O)[C@@H](O)[C@@H]3O)O[C@H](CO)[C@H]2O)[C@H](O)[C@H](O)[C@H]1O` (stereo not given in full), the activation is -9.16% (inactive).

For `C[C@@H]1CC[C@]2(C(=O)O)CC[C@]3(C)C(=CCC4[C@@]5(C)CC[C@H](O)C(C)(C)C5C(O)C[C@]43C)[C@@H]2[C@]1(C)O` (stereo not given in full), the activation is 0.893% (inactive).

As to `CCOc1cccc(NC(=O)c2ccc(N3CCCC3)c(C(F)(F)F)c2)c1`, the activation is 5.67% (inactive).

With `CCC1CC2C(C)=CC3CCCCC3C2(C)C2(OC(=O)C(C)(O)OC2=O)O1` (stereo not given), the activation was -16% (inactive).

On to `Cc1ccc(C)c(S(=O)(=O)n2cnc3ccccc32)c1`, for which the activation is 1% (inactive).

`C=C1C(=O)O[C@@H]2[C@H]3C(C)=CC(=O)C3=C(C)CC[C@@H]12`: the Potency was 10.7 µM (active).

Regarding `C/C(=C\CCC(C)CCO)C(=O)OC[C@H]1O[C@@H](O[C@@H]2OC=C(C(=O)O)[C@H]3CC[C@](C)(O)[C@@H]23)C(O)[C@@H](O)C1O` (stereo not given in full), the activation was -20.5% (inactive).

As for `O=C(CCc1ccccc1)c1c(O)c([C@@H]2O[C@H](CO)[C@@H](O)[C@H](O)[C@H]2O)c(O)c([C@@H]2O[C@H](CO)[C@@H](O)[C@H](O)[C@H]2O)c1O`, the activation is -1.53% (inactive).

Regarding `C[C@H]1CCN2C[C@]34C[C@@]5(C(=O)Nc6c5ccc5c6OC=CC(C)(C)O5)C(C)(C)C3C[C@]12C(=O)N4C` (stereo not given in full), the activation is 5.34% (inactive).

For `COC(=O)C1=COC(OC2OC(CO)C(O)C(O)C2O)C2C(C)C(OC(C)=O)C(OC(=O)c3ccccc3)C12` (stereo not given), the activation was -6.87% (inactive).

Consider `CCCCCCCOc1cc2c(cc1/C(C)=C/c1ccc(C(=O)O)cc1)C(C)(C)CCS2(=O)=O`, for which the activation is 3% (inactive).

On to `COc1ccc(C2=CC(=O)OC2Cc2ccc(O)cc2)c(O)c1` (stereo not given), for which the activation was -20.6% (inactive).

For `C=C(C)[C@@H]1CC[C@]2(C(=O)O)CC[C@]3(C)[C@H](CCC4[C@@]5(C)CCC(=O)C(C)(C)C5C(O)C[C@]43C)C12` (stereo not given in full), the activation was 13% (inactive).

With `OCC(CO[C@@H]1O[C@H](CO)[C@@H](O)[C@H](O)[C@H]1O)c1ccc2c(c1)OCO2` (stereo not given in full), the activation is 24.1% (inactive).

As for `C=CC(C)(O)CC/C=C(/C)COC(=O)C(C)C1CCC(C)(C=C)O1` (stereo not given), the activation is 5.36% (inactive).

As to `CN(C)CC1CCn2c(c(C3=C(c4cn(C)c5ccccc45)C(=O)NC3=O)c3ccccc32)C1` (stereo not given), the Potency was 34.3 µM (active).

`CC1(C)CC[C@@]2(C(=O)O[C@@H]3O[C@H](CO)[C@@H](O)[C@H](O)[C@H]3O)C(C1)C1=CCC3[C@@]4(C)CC[C@@H](O[C@@H]5O[C@H](C(=O)O)[C@@H](O[C@@H]6OC[C@@H](O)[C@H](O)[C@H]6O)[C@H](O[C@@H]6OC[C@](O)(CO)[C@H]6O)[C@H]5O)C(C)(C)C4CC[C@@]3(C)[C@]1(C)C[C@H]2O` (stereo not given in full): the activation is -19.8% (inactive).

With `COC1CC/C=C(\C)C(=O)Nc2cc(O)cc(c2)CC(C)CC(OC)C(O)C(C)/C=C(\C)C1OC(N)=O` (stereo not given), the activation is 6.87% (inactive).

Turning to `CC(=O)OC(C)(C)/C=C/C(=O)C(C)(O)C1C(O)CC2(C)C3CC=C(C(C)(C)C(=O)O)C(CC(=O)O)C3(C)C(=O)CC12C` (stereo not given), the activation was -3.82% (inactive).

`C/C1=C\C[C@H](O[C@@H]2O[C@H](CO)[C@@H](O)[C@H](O)[C@H]2O)/C(C)=C/[C@H]2OC(=O)[C@H](C)[C@@H]2CC1`: the activation was -8.04% (inactive).

Turning to `C[C@]12C=C[C@@]3(CCC4[C@](C)(CO)CCC[C@@]4(C)C3CC1)C2` (stereo not given in full), the activation is -5.36% (inactive).

`COC(=O)C1(C)CCCC2(C)c3ccc(C(C)C)cc3C(O)C(O)C12` (stereo not given): the activation is -14.3% (inactive).
